Hits are enriched below; roughly 19% of the tested compounds scored in any of these assays.
DT40 TDP1 no CPT = qHTS for Inhibitors of human tyrosyl-DNA phosphodiesterase 1 (TDP1): qHTS in cells in absence of CPT | DT40 Tdp1-/- hTDP1 cells, no CPT, ATP luminescence, 48 h | Potency, µM (doses to about 46.2 µM), most hits filed as inhibitors | actives 15% (n = 420,000) | AID 686978, 2013; also: nearly all actives have a fitted effect of over 55% in size
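Seeded 400 DT40-hTDP1 cells/well (vehicle DMSO, no 20 nM CPT); pinned compounds; ≥48 hr at 37 °C; CellTiter-Glo luminescence as viability measure.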
TDP1 cell CPT = growth inhibition of DT40 Tdp1-/-;hTDP1 cells with camptothecin (screen for TDP1 inhibitors); chicken DT40 Tdp1-/-;hTDP1 cells + 20 nM CPT, ATP luminescence, 48 h; Potency, µM (highest dose often 46.2 µM), most hits filed as inhibitors; actives 12% (n = 420,000); also: nearly all actives have a fitted effect of over 55% in size
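Cell growth measured by CellTiter-Glo luminescence after a minimum 48 h, 37 C compound exposure with 20 nM CPT in Tdp1-knockout DT40 cells stably expressing hTDP1, seeded 400/well; qHTS titration format.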
RORgamma inh = ROR gamma (mouse) transcription inhibition | P51450 | Drosophila S2 Gal4-RORgamma UAS-luciferase reporter, 20 h | Potency, µM (highest dose often 53.6 µM), actives largely listed as inhibitors | actives 5.4% (n = 310,000); also: nearly all actives have a fitted effect of over 60% in size
Target sequence (P51450 whole entry, looked up, the tested form may be a part): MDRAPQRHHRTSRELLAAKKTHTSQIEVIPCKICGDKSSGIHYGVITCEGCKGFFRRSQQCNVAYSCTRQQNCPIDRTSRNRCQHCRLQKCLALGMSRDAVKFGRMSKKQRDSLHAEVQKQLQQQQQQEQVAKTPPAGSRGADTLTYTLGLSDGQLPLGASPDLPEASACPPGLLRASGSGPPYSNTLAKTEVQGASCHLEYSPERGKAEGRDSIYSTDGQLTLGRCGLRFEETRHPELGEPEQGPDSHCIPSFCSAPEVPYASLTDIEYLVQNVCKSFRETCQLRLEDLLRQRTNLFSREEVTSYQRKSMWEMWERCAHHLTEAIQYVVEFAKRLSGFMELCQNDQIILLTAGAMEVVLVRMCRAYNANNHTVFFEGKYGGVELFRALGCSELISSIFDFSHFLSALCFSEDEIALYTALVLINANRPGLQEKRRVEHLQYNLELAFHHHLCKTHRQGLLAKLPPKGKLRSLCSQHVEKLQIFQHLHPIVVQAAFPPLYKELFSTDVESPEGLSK
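Stable Schneider cell line, Gal4 DNA-binding domain fused to ROR gamma, UAS-luciferase. Cmpd 1 hr RT → CuSO4 700 uM final → 20 hr RT → luciferase reagent 10 min → luminescence.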
Gal4-VP16 FLuc = counter-screen for ROR gamma inhibitors: Gal4-VP16 reporter; AID 2546; actives 3.5% (n = 310,000); Potency, µM (top dose mostly 53.6 µM), usual class: inhibitors; Drosophila S2 Gal4-VP16 UAS-luciferase, luminescence, 20 h;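 also: Gal4-VP16 expression switched on by copper sulfate through the metallothionein promoter; nearly all actives have a fitted effect of over 50% in size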
TDP1 block = TDP1 (human) enzyme inhibition. recombinant TDP1, AlphaScreen DNA substrate cleavage. Potency, µM (top dose mostly 130 µM), most hits filed as inhibitors. actives 0.28% (n = 350,000). AID 485290; also: nearly all actives have a fitted effect of over 40% in size
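Here, a 5' biotin and 3' phosphotyrosine-FITC DNA oligonucleotide reports Tdp1 activity: intact substrate bridges AlphaScreen beads, while cleavage leaves a 3' phosphate and drops signal. All incubations at room temperature.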
Large screens that a line does not name were inactive. Calls follow the shape of the dose curve; as a rule, active = well fitted curve in the direction sought with a large enough effect; inconclusive = small, poorly fitted or top-dose-only effect, or another doubt; inactive = no such curve, though single readings can be large; an effect the other way counts as inactive or inconclusive.

C=CCOC(=O)C(C#N)c1nc2ccccc2nc1N1CCCC1 (stereo unspecified)	none
Cc1oc2ccc(O)c(CN3CCCCC3C)c2c1C(=O)Nc1ccccc1 (stereo unspecified)	DT40 TDP1 no CPT inconclusive, TDP1 cell CPT inconclusive (no result: RORgamma inh, Gal4-VP16 FLuc)
C=CCC[C@H](Cc1ccc(F)cc1)C(=O)OC[C@@H](Cc1c[nH]c2ccccc12)NC(=O)[C@@H](CC=C)CC(=O)N[C@@H](CO)Cc1ccccc1	DT40 TDP1 no CPT 23.1µM, TDP1 cell CPT inconclusive (no result: RORgamma inh, Gal4-VP16 FLuc)
N#Cc1c(N)[nH]c(=S)c(C#N)c1-c1ccccc1	DT40 TDP1 no CPT inconclusive, TDP1 cell CPT 21µM, RORgamma inh 10µM, Gal4-VP16 FLuc inconclusive
Cc1ccc(OCC(=O)Nc2ccc(S(=O)(=O)Nc3cc(C)nc(C)n3)cc2)c(C)c1	none (no result: RORgamma inh, Gal4-VP16 FLuc)
COc1ccc(C2C(C#N)=C(N)Nc3nc4ccccc4n32)cc1 (stereo unspecified)	RORgamma inh inconclusive
COc1ccccc1CCNC(=O)CCc1c(C)c2cc3c(C)coc3c(C)c2oc1=O	DT40 TDP1 no CPT inconclusive, TDP1 cell CPT inconclusive (no result: RORgamma inh, Gal4-VP16 FLuc)
O=C(CS(=O)(=O)c1cccc2nsnc12)Nc1ccccc1	none (no result: RORgamma inh, Gal4-VP16 FLuc)
Brc1cccc(CNc2nc3ccccc3n2CCN2CCOCC2)c1	DT40 TDP1 no CPT 11.6µM, TDP1 cell CPT inconclusive, RORgamma inh inconclusive, Gal4-VP16 FLuc inconclusive
CCCCCCCCN1C(=O)[C@H](CC(=O)N2CCOCC2)C[C@@]2(C(=O)OC)CC(C)(C)CC=C12	DT40 TDP1 no CPT 18µM, TDP1 cell CPT 21µM (no result: RORgamma inh, Gal4-VP16 FLuc, TDP1 block)
Cc1cccc(NC(=O)CSc2nccn2-c2cccc(Cl)c2)c1C	DT40 TDP1 no CPT inconclusive, TDP1 cell CPT 20.6µM (no result: RORgamma inh, Gal4-VP16 FLuc)
O=C1C(Cl)=C(NCCN2CCOCC2)C(=O)c2ncccc21	RORgamma inh 4.47µM, Gal4-VP16 FLuc 2.82µM (no result: DT40 TDP1 no CPT, TDP1 cell CPT)
COc1ccc(-c2cc(-c3ccccc3)nc(SCC(=O)Nc3ncc(C)s3)c2C#N)cc1	DT40 TDP1 no CPT inconclusive, Gal4-VP16 FLuc inconclusive
NC(=O)c1ccccc1C[C@H](C(=O)O)N1C(=O)c2ccc(C(=O)O)cc2C1=O	none (no result: DT40 TDP1 no CPT, TDP1 cell CPT)
Cc1cc(NC(=O)/C=C/c2ccc(F)cc2)n(-c2nc3ccccc3[nH]2)n1	DT40 TDP1 no CPT 15µM, TDP1 cell CPT inconclusive, RORgamma inh 1.3µM, Gal4-VP16 FLuc 1µM
Fc1ccc2[nH]c3c(NCCN4CCOCC4)ncnc3c2c1	DT40 TDP1 no CPT inconclusive, TDP1 cell CPT inconclusive, RORgamma inh inconclusive, Gal4-VP16 FLuc 12.6µM
COC(=O)Nc1nc(C)c(C(=O)c2ccccc2)s1	DT40 TDP1 no CPT 12µM, TDP1 cell CPT 8.2µM
CCC(OCC(O)CN1CCN(CCN2C(=O)c3cccc4cccc(c34)C2=O)CC1)c1ccccc1 (stereo unspecified)	DT40 TDP1 no CPT 6.5µM, TDP1 cell CPT 10µM, RORgamma inh inconclusive, Gal4-VP16 FLuc inconclusive
O=C(NC(=S)Nc1ccccc1N1CCOCC1)c1ccco1	DT40 TDP1 no CPT inconclusive, TDP1 cell CPT inconclusive, RORgamma inh 14µM, Gal4-VP16 FLuc 14µM
CC1=C(c2ccccc2)C(=S)NC(C)(C)C1	RORgamma inh 2.5µM, Gal4-VP16 FLuc 7.1µM (no result: TDP1 block)
O=C(CC(=O)Nc1ccccn1)Nc1ccccn1	none
Cc1cccc(Cc2cnc(N3C(=N)SC(c4ccccc4)C3=O)s2)c1 (stereo unspecified)	DT40 TDP1 no CPT 25.9µM, TDP1 cell CPT 29.1µM, RORgamma inh inconclusive, Gal4-VP16 FLuc 1.26µM
Cc1nc2ccccc2c(=O)n1/N=C/c1ccc([N+](=O)[O-])o1	RORgamma inh inconclusive, Gal4-VP16 FLuc inconclusive (no result: DT40 TDP1 no CPT, TDP1 cell CPT)
CCN(CC)S(=O)(=O)c1ccc(C(=O)Nc2ccc(OCC(=O)N3CCOCC3)cc2)cc1	none
NC(=O)C1CCN(CC(=O)Nc2ccccc2N2CCOCC2)CC1	none (no result: TDP1 block)
COc1ccccc1NC(=S)NC(=O)c1c(-c2ccccc2Cl)noc1C	RORgamma inh 2.5µM, Gal4-VP16 FLuc 16µM
CSCCOC(=O)C1=C(C)NC(=O)CC1c1ccccc1Cl (stereo unspecified)	DT40 TDP1 no CPT inconclusive, TDP1 cell CPT inconclusive
Cc1cccc(C)c1NC(=O)C(c1cccs1)N(Cc1ccco1)C(=O)Cn1nnc2ccccc21 (stereo unspecified)	DT40 TDP1 no CPT 10µM, TDP1 cell CPT inconclusive
O=C(CSc1nc2ccccc2o1)Nc1nc(-c2ccccc2)c(-c2ccccc2)s1	DT40 TDP1 no CPT 12µM, TDP1 cell CPT 18µM, Gal4-VP16 FLuc inconclusive
CCOCCOC(=O)c1[nH]c2c(c1C)C(=O)CC(c1ccccc1)C2 (stereo unspecified)	DT40 TDP1 no CPT 0.92µM, TDP1 cell CPT 1.46µM (no result: TDP1 block)
O=C1C2C(c3ccccc3)CC=CC2C(c2cccc([N+](=O)[O-])c2)N1Cc1ccccc1 (stereo unspecified)	none (no result: DT40 TDP1 no CPT, TDP1 cell CPT)
CCCN(C(=O)CCc1nc(-c2ccc(OC)cc2)no1)c1ccccc1F	DT40 TDP1 no CPT 16µM, TDP1 cell CPT inconclusive (no result: RORgamma inh, Gal4-VP16 FLuc)
O=S(=O)(NCC1CC1)c1cc(Cl)cc(Cl)c1	none (no result: TDP1 block)
O=C1c2ccccc2C(Nc2ccccc2F)N1c1cccnc1 (stereo unspecified)	none
CCCCN1CCc2c(c3ccccc3n2Cc2ccccc2)C1	DT40 TDP1 no CPT 23µM, TDP1 cell CPT 16µM (no result: TDP1 block)
C=CC[C@@H](CC(=O)N[C@@H](CO)Cc1ccccc1)C(=O)N[C@H](COC(=O)[C@H](CC=C)CC(=O)OC(C)(C)C)Cc1c[nH]c2ccccc12	DT40 TDP1 no CPT 20.6µM, TDP1 cell CPT inconclusive (no result: RORgamma inh, Gal4-VP16 FLuc)
Cc1cc(OCC(=O)NNC(=S)NCC2CCCO2)cc(C)c1Cl (stereo unspecified)	DT40 TDP1 no CPT inconclusive, TDP1 cell CPT inconclusive, RORgamma inh 3.2µM, Gal4-VP16 FLuc 6.3µM
CCCC(=O)Nc1ccc(Cl)c(NC(=S)NC(=O)C(C)C)c1	none
CCOc1cc(CNCCSc2nnnn2C)cc(Br)c1OCc1ccc(F)cc1	DT40 TDP1 no CPT inconclusive, TDP1 cell CPT inconclusive, Gal4-VP16 FLuc inconclusive
CCOc1ccc2nc(NC(=O)C3CCN(C(=O)c4ccco4)CC3)sc2c1	DT40 TDP1 no CPT inconclusive, TDP1 cell CPT inconclusive
CCCCCCOC(=O)C(C#N)c1nc2ccccc2nc1N1CCN(CC)CC1 (stereo unspecified)	DT40 TDP1 no CPT 20.6µM, TDP1 cell CPT inconclusive, RORgamma inh 10µM, Gal4-VP16 FLuc inconclusive

High-throughput results (PubChem)
